Data as given in PubChem BioAssay AID1159580 (chemical genetic matrix, 2015).
Among all 5,500 compounds or so, about 2,000 (36%) were called active. Roughly 18% stayed inconclusive and do not appear here. Cut-off read from the data, not from the text of the source: active = normalized growth mostly below about 0.91 (no sharp cut-off); inconclusive = no clear call, values can overlap the other calls; inactive = mostly above about 0.92. This is one part of the list.

Experiment: chemical genetic growth profiling, strain panel (AID 1159580);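 note: tested at 20 µM; growth read once vehicle control cultures reached saturation at 30 °C; 1 = growth at the plate median or of vehicle wells; lower values mean less growth of the strain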
Conditions: S. cerevisiae deletion strains, growth OD

Measured: normalized growth

CS/C(N)=N\N=C/c1c(F)cccc1Cl
inactive: locus YAL013W, strain DEP1, hits give low values 0.998 | locus YBR229C, strain ROT2, hits give low values 0.992 | locus YCL061C, strain MRC1, hits give low values 0.996 | locus YDL101C, strain DUN1, hits give low values 1 | locus YDR150W, strain NUM1, hits give low values 0.995 | locus YEL061C, strain CIN8, hits give low values 1 | locus YGR078C, strain PAC10, hits give low values 1.01 | locus YHR030C, strain SLT2, hits give low values 0.988 | locus YHR087W, strain rtc3, hits give low values 0.979 | locus YJL187C, strain SWE1, hits give low values 0.986 | locus YJR043C, strain POL32, hits give low values 0.992 | locus YJR075W, strain HOC1, hits give low values 0.991 | locus YLR039C, strain RIC1, hits give low values 1.1 | locus YLR058C, strain SHM2 (second series), hits give low values 0.998 | locus YLR085C, strain ARP6, hits give low values 1.08 | locus YLR262C, strain YPT6, hits give low values 1.03 | locus YML094W, strain GIM5, hits give low values 0.993 | locus YMR219W, strain ESC1, hits give low values 0.995 | locus YMR263W, strain SAP30, hits give low values 1.02 | locus YNL153C, strain GIM3, hits give low values 0.998 | locus YNL298W, strain CLA4 (second series), hits give low values 1.05 | locus YNL322C, strain KRE1, hits give low values 1 | locus YNR030W, strain Alg12, hits give low values 1.05 | locus YPL055C, strain LGE1, hits give low values 1 | locus YPL241C, strain CIN2, hits give low values 0.988 | locus YPR135W, strain CTF4, hits give low values 1.03
